Assay results reported in PubChem BioAssay AID2315 (National Center for Advancing Translational Sciences (NCATS), 2010).
Several values for one entry are separate records, joined by “and”; a condition that tells them apart may be missing. Identical values can stand only once. Out of some 290,000 compounds screened, about 27,000 (9.3%) were called active. Rule as the data show it: active = inhibition mostly above about 28% (no sharp cut-off); inactive = mostly below about 43%. Only a selection was taken, and actives are over-represented in it overall.

Assay: A qHTS for Small Molecule Inhibitors of Shiga Toxin; also: 0% is about no effect
Conditions: Vero cells, Shiga toxin protein synthesis inhibition reporter; at 38.7 µM, active compounds read high

Row | SMILES | inhibition
1 | O=CN1CCN(C(=O)c2ccc(Br)o2)CC1 | 17.4% (inactive)
2 | O=C1CCN(CCCc2ccccc2)CCN1CCO | -7.2% (inactive)
3 | Cc1ccc2c(c1)N(CC(=O)NCC1CCCO1)C(=O)CO2 (stereo unspecified) | 40.5% (inactive)
4 | COc1ccc(NC(=O)NCCN2CCN(c3ccc(C)cc3)CC2)c(Cl)c1 | -4.91% (inactive)
5 | Cc1ccc(S(=O)(=O)c2nnn3c2nc(N2CCN(c4ccccn4)CC2)c2ccccc23)cc1 | -12% (inactive)
6 | Cc1cccc(C(=O)Nc2ccccc2-c2nnn(CC(=O)Nc3ccc4c(c3)OCCO4)n2)c1 | -7.74% (inactive)
7 | CC(C)c1nnc(NC(=O)CCC(=O)N2CCN(c3cccc(Cl)c3)CC2)s1 | -4.62% (inactive)
8 | COc1ccc(NC(=O)C2CCN(S(=O)(=O)c3ccc4[nH]c(=O)oc4c3)CC2)c(OC)c1 | -2.15% (inactive)
9 | CCN(CC)CCN(C(=O)c1ccc(S(=O)(=O)N2CCOCC2)cc1)c1nc2cc3c(cc2s1)OCCO3 | 44.5% (active)
10 | Cc1cccc(N2Cc3ccccc3C2=NC(=O)c2ccc(Cl)nc2)c1 | 0% (active)
11 | COc1ccc(NC(=O)CSc2ccc(-c3ccco3)nn2)c(OC)c1 | -11.2% (inactive)
12 | COc1ccc(C(=O)NC2CC(C)(C)NC(C)(C)C2)cc1OC | 2.67% (inactive)
13 | O=C(CSc1nc2ccccc2[nH]1)c1cccs1 | 119% (active)
14 | COc1cccc(CNCc2ccc3c(c2)OCO3)c1 | -0.994% (inactive)
15 | C=CCC1(CC=C)CCCN1C(=O)c1cc(COc2ccc(-n3cncn3)cc2)on1 | 40.9% (inactive)
16 | Cc1cc(C(=O)N/N=C\C(Br)=C\c2ccccc2)c(C)o1 | 54.6% (inactive)
17 | Cc1ccc(-c2noc(CN3CCN(Cc4ccccc4)CC3)n2)cc1 | 41.3% (inactive)
18 | CCOc1cc(/C=C2\SC(N3CCCCC3)=NC2=O)ccc1O | 67.1% (active)
19 | Cc1sc2nc(SCCO)n(-c3ccccc3)c(=O)c2c1C | -3.85% (inactive)
20 | CCOC(=O)Cc1csc(SCc2cc(=O)oc3cc(O)ccc23)n1 | -5.09% (inactive)
21 | O=C(c1cc(-c2ccccc2O)on1)N1CCCC1 | 111% (active)
22 | Cc1ccc(OCCCC(=O)Nc2ccc(S(=O)(=O)Nc3cc(C)nc(C)n3)cc2)cc1 | 12.9% (inactive)
23 | Cc1ccc(/C=N/NC(=O)CSc2nc3ccccc3o2)cc1 | 83.9% (active)
24 | O=C(CSc1n[nH]c(-c2cccnc2)n1)Nc1ccc(Cl)cc1 | -4.36% (inactive)

Row | SMILES | inhibition
25 | C/C(=N\N(C)C)c1ccc(OCCOc2ccc([N+](=O)[O-])cc2)cc1 | 6.72% (inactive)
26 | Cc1cc(S(=O)(=O)N2CCOCC2)ccc1OCC(=O)N1CCOCC1 | 26.1% (inactive)
27 | CCOc1ccc(NC(=O)NNC(=O)c2ccc(Cl)cc2Cl)cc1 | 13.5% (inactive)
28 | COc1ccccc1NC(=O)C(C)OC(=O)CC1CCCC1 (stereo unspecified) | -16.1% (inactive)
29 | CC(=O)Nc1cccc(-c2cnc3ccccc3n2)c1 | 116% (inactive)
30 | O=C(NC1CCCC1)C(c1ccco1)N(C(=O)c1csnn1)c1ccccc1 (stereo unspecified) | -6.47% (inactive)
31 | CCNC(=S)NNC(=O)Cc1ccccc1 | -8.55% (inactive)
32 | OCCC(O)CO (stereo unspecified) | -8.78% (inactive) and 20.3% (inactive) and 19.5% (inactive)
33 | COc1cc2c(cc1OC)/C(=C/C(=O)c1ccc(NC(C)=O)cc1)NCC2 | -6.51% (inactive)
34 | Cc1cccc(OCC(=O)NCC(=O)N/N=C/c2ccc(N(C)C)cc2)c1 | -12.5% (inactive)
35 | CC(=O)NCCC(=O)Nc1nc(C)c(Cc2ccc3c(c2)OCO3)s1 | 13.3% (inactive)
36 | Cc1ccc(/C=N/NC(=O)CN2CCN(Cc3ccccc3)CC2)s1 | 14.8% (inactive)
37 | CCSc1nnc(SCC(=O)NNC(=O)c2ccccc2F)s1 | -24.4% (inactive)
38 | CCCc1nc(SCC(=O)N2CCCC2)c2c(=O)n(C)c(=O)n(C)c2n1 | -3.54% (inactive)
39 | CC[C@H](C)[C@H](NC(=O)[C@@H](N)CCC(=O)O)C(=O)N[C@@H](CC(C)C)C(=O)N[C@@H](CC(=O)O)C(=O)N[C@H](C(=O)N1CCC[C@H]1C(=O)N[C@@H](CO)C(=O)N[C@H](C(=O)O)[C@@H](C)O)C(C)C | -4.46% (inactive)
40 | Cc1cc(/C=N/n2cnnc2)c(C)n1-c1cccc(C(=O)O)c1 | 26.3% (inactive)
41 | Cc1ccc(N2CCN(C(=O)c3cccs3)CC2)c(C)c1 | 8.46% (inactive)
42 | CC1Sc2ccc(S(=O)(=O)CCC(=O)NCc3ccccc3Cl)cc2NC1=O (stereo unspecified) | 11.4% (inactive)
43 | CSc1ccc(CCNC(=O)CS(=O)(=O)Cc2nc(-c3ccccc3F)oc2C)cc1 | -3.45% (inactive)
44 | O=S(=O)(Nc1cccc(-n2cnnn2)c1)c1cnc(Cl)c(Cl)c1 | -9.74% (inactive)
45 | S=c1[nH]c(-c2cccs2)cn1-c1ccccc1 | 58.2% (active)
46 | O=c1[nH]c(=O)n(Cc2ccco2)c2c1C(C(F)(F)F)(C(F)(F)F)N=C(c1ccco1)N2 | 58.8% (active)
47 | CCOC(=O)C1(CCOc2ccccc2)CCN(Cc2ccc(C#CCCO)cc2)CC1 | -10.3% (inactive)
48 | COC(=O)c1ccc2ccccc2c1OC1OC(CO)C(O)C(O)C1NC(C)=O (stereo unspecified) | -11.3% (inactive)

Row | SMILES | inhibition
49 | CCCCOC(=O)c1[nH]c(C)c(C(=O)OC)c1C | 94.4% (active)
50 | Fc1cccc(Cl)c1COc1ccc(-c2nnco2)cc1 | 30.1% (inactive)
51 | Cc1nc2c(c(=O)n1Cc1ccco1)c1nc3ccccc3nc1n2Cc1ccccc1 | -14% (inactive)
52 | CCc1nc(N2CCN(C(C)=O)CC2)c2c3c(sc2n1)CCCC3 | -5.44% (inactive)
53 | COC(=O)c1ccc(-n2cnc3ccccc32)nc1 | 159% (active)
54 | Cc1ccc(/C(N)=N/OC(=O)COc2ccc(Cl)c(C)c2)cc1 | 21.4% (inactive)
55 | COC(=O)N/N=C/c1cn(CCCOc2ccc(C)cc2)c2ccccc12 | 37.2% (active)
56 | O=C(Cc1c(F)cccc1Cl)Nc1ccc(-n2cnnn2)cc1 | 12.8% (inactive)
57 | COc1ccccc1C(=O)Nc1cccc(C(=O)N2CCOCC2)c1 | -11.1% (inactive)
58 | O=C(COc1ccc(Cl)cc1)Nc1ccc2oc(=O)ccc2c1 | 6.26% (inactive)
59 | Cc1ccccc1C(=O)N1CCN(c2ccc(NC(=O)c3cccs3)cc2)CC1 | -18.3% (inactive)
60 | Cc1cc(-c2csc(N)n2)c(C)n1Cc1ccccc1 | 28.2% (active)
61 | Oc1ccc(-c2[nH]ncc2-c2nc3ccccc3s2)c(O)c1 | 13.6% (inactive)
62 | Cc1ccc(S(=O)(=O)N2CCN(C(=O)COC(=O)c3c(C)noc3C)CC2)c(C)c1 | -4.13% (inactive)
63 | CN1CCN(S(=O)(=O)c2cccc(C(=O)Nc3cccc(S(N)(=O)=O)c3)c2)CC1 | 13.4% (inactive)
64 | COCc1cc(C)n(CC(=O)NCC2CCCO2)c(=O)c1C#N (stereo unspecified) | -20.7% (inactive)
65 | O=C1CS(=O)CN1c1ccc(Oc2ccccc2)cc1 (stereo unspecified) | -11.4% (inactive)
66 | O=S1(=O)N=C(N(CCO)/N=C/c2ccccc2F)c2ccccc21 | -5.12% (inactive)
67 | Cc1nc(C)c(-c2csc(NCCc3ccccc3)n2)s1 | 13.4% (inactive)
68 | CCOC(=O)CNC(=O)CSc1ncccc1-c1nc2ccccc2[nH]1 | -7.03% (inactive)
69 | Cc1c(C)c(C)c(S(=O)(=O)NCCc2ccccn2)c(C)c1C | -12.6% (inactive)
70 | O=S(=O)(c1ccc(Br)cc1)N1CCC(c2nc3ccccc3[nH]2)CC1 | 20.1% (inactive)
71 | CN(C(=O)COc1ccccc1)c1nnc(-c2ccncc2)s1 | 3.11% (inactive)
72 | COc1ccc(S(=O)(=O)NCC(=O)NCc2cc(=O)n(C)c(=O)n2C)cc1F | -4.87% (inactive)

Row | SMILES | inhibition
73 | CN(C)c1ccc(/C=N/NC(=O)C(O)c2ccc(Br)cc2)cc1 (stereo unspecified) | 20.6% (inactive)
74 | O=C(CSc1nnnn1C1CCCC1)N1CCCCC1 | 110% (active)
75 | CC(=O)C1C(c2ccc(Cl)cc2)NC(=O)NC1(O)C(F)(F)F (stereo unspecified) | -1.27% (inactive)
76 | CNS(=O)(=O)c1cccc(C(=O)NCC2CCCCC2)c1 | 10.6% (inactive)
77 | Cc1[nH]n(-c2ccc(Cl)cc2)c(=O)c1/C=N/n1c(C)nc2ccccc2c1=O | 38.2% (inactive)
78 | Nc1nc(-c2ccccc2)cc(-c2ccccc2)n1 | 30.7% (active)
79 | Cc1ccc(O)c(CNc2nc3ccccc3n2C)c1 | 75.2% (active)
80 | O=C(Nc1ccccc1C(=O)O)c1ccc(N2C(=O)C3CC=CCC3C2=O)cc1 (stereo unspecified) | 21.8% (inactive)
81 | O=C(O)Cc1sc(-c2ccccc2)nc1-c1cccs1 | 47.2% (inactive)
82 | COc1cccc(CNS(=O)(=O)c2ccc3c(c2)CC(C)N3C(=O)C2CCC2)c1 (stereo unspecified) | -3.12% (inactive)
83 | COc1ccc(C2C3=C(CCCC3=O)N(CC(=O)O)C3=C2C(=O)CCC3)cc1 | 14.1% (inactive)
84 | NNC(=O)CSc1nnc(-c2ccccc2)n1-c1ccccc1 | -7.44% (inactive)
85 | O=C(O)c1ccc(NC(=O)c2cn(-c3ccccc3)nc2-c2ccc(Cl)cc2)cc1 | 24.5% (inactive)
86 | Cc1nn2c(=O)cc(COC(=O)c3ccc(NC(=O)C(C)(C)C)cc3)nc2s1 | 35.5% (inactive)
87 | Cc1ccc2cc(C)c(N3CCN(c4ccc(F)cc4)CC3)nc2c1 | 27.6% (inactive)
88 | CC1CC(C)CN(C(=O)CCNC(=O)Cn2cnc3ccccc3c2=O)C1 (stereo unspecified) | -11.9% (inactive)
89 | COc1ccc(CCNC(=O)CCc2cn(C)c3ccccc23)c(OC)c1 | -3.65% (inactive)
90 | O=C(CCc1ccccc1)NNc1ccc(F)cc1 | -4.35% (inactive)
91 | Cc1nnc(SCc2cccc(Cl)c2)n(N)c1=O | -4.93% (inactive)
92 | CC(C)Cn1c(N)c(C(=O)NCc2cccs2)c2nc3ccccc3nc21 | -13.1% (inactive)
93 | CCOC(=O)c1cc2ccccc2n1CC(=O)c1ccccc1 | 3.23% (inactive)
94 | CC(=O)c1cccc(NC(=O)COc2ccc(S(=O)(=O)N3CCOCC3)cc2)c1 | -10.1% (inactive)
95 | CCCCCCSc1nsc(N)n1 | 59.2% (active)
96 | COc1ccc(C(=O)N2CCCN(C)CC2)c(OC)c1 | -2.8% (inactive)
